MITF TRPM1 HTS – activators of MITF-driven TRPM1 promoter reporter, primary screen, cell-based, SK-MEL-5, luciferase, single point; SK-MEL-5 TRPM1-promoter luciferase, 24 h; % of positive control, neutral wells = 0; activation, % at 12.5 µM; 300,000 tested, 0.75% active;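 active = mean activation of at least 80% with every replicate also reaching 80%; inconclusive = mean reaches 80% but some replicate falls short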
C2C12 statin – suppressors of statin myotoxicity in C2C12 myotubes, primary screen, cell-based, single point, plate reader. rescue of ATP level, % at 7.49 µM. C2C12 myotubes + simvastatin, ATP luminescence, 48 h; scaled: DMSO 0, geranylgeraniol control 100. 330,000 tested, 0.78% active;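 active = mean ATP rescue above about 67%, or every replicate alone reaching that limit, limit read from the data, passing the limit was not always enough; inconclusive = no clear call, values can overlap the other calls; inactive = mean under the limit and some replicate under it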;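 note: myotubes were challenged with 10 µM simvastatin during compound exposure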
Wnt act – Wnt/beta-catenin pathway activators, primary screen, cell-based, plate reader, single point; 300,000 tested, 1.2% active; Wnt/beta-catenin reporter cell assay, activator; activation, % at 9.35 µM; in the data active = activation above about 30%, passing the limit was not always enough; inconclusive = no clear call, values can overlap the other calls
esBAF inh – Bmi1 luciferase reporter increase in mESCs, primary screen, esBAF inhibitor project, mouse ES cells, Bmi1 luciferase knock-in, single point | 350,000 tested, 2% active | reporter increase, % at 12.5 µM | 24 h; 100% = twice the neutral-well signal; in the data active = activation above about 40%; inconclusive = no clear call, values can overlap the other calls;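 note: a rise in the Bmi1 reporter signal indicates esBAF inhibition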
Of the large screens only hits and unclear results are named; the others gave an inactive call. This is a sample that favours compounds with a hit; in the whole collection about 3% have one here.

Cc1cc(C[n+]2cc(Br)ccc2N)c2ncccc2c1	Wnt act 41 (no result: C2C12 statin, esBAF inh)
O=[N+]([O-])c1ccccc1/C=C/c1ccc2ccccc2n1	esBAF inh 52
CCOCCCNC(=O)c1cccc(OC2CCN(S(C)(=O)=O)CC2)c1	esBAF inh 67 (no result: MITF TRPM1 HTS)
CC(C)NC(=O)N1C[C@@H]2[C@H](c3ccccc31)[C@@H](CO)N2C(=O)c1ccccc1F	none (no result: MITF TRPM1 HTS, Wnt act)
COc1ccc(CN(C)C[C@@H]2Oc3ccc(NC(=O)Cc4cn(C)c5ccccc45)cc3CC(=O)N([C@H](C)CO)C[C@H]2C)cc1	C2C12 statin 81 (no result: MITF TRPM1 HTS, Wnt act)
C[C@H]1CN([C@@H](C)CO)C(=O)c2cc(-c3ccc(C#N)cc3)cnc2O[C@@H]1CN(C)Cc1cccnc1	none (no result: MITF TRPM1 HTS, Wnt act)
Cc1nn(-c2ccc(C(=O)O)cc2)c(N)c1-c1ccccc1	esBAF inh 61 (no result: C2C12 statin)
O=C(CC(C(=O)O)c1c[nH]c2ccccc12)c1ccccc1 (stereo unspecified)	esBAF inh 27 (no result: C2C12 statin)
Oc1ccccc1/C=N/NC(=S)NC1CC2C=CC1C2 (stereo unspecified)	none (no result: MITF TRPM1 HTS)
CCc1ccc(C(O)c2ncc(-c3cccc(F)c3)[nH]2)cc1 (stereo unspecified)	esBAF inh 87 (no result: MITF TRPM1 HTS)
CCOc1ccc(-c2cn(-c3ccc(OC)cc3)c(SC)n2)cc1	MITF TRPM1 HTS inconclusive, esBAF inh 65 (no result: Wnt act)
O=C(c1cc(-c2cccc(Cl)c2)on1)N1CCCCCC1	MITF TRPM1 HTS 113, esBAF inh 63
C[C@H](CO)N1C[C@H](C)[C@@H](CN(C)Cc2ccc(C(F)(F)F)cc2)Oc2ccc(NC(=O)Cc3ccccc3)cc2CC1=O	C2C12 statin 116 (no result: MITF TRPM1 HTS, Wnt act)
CCOC(=O)CSc1nc2cccnc2n1C	none
CC(=O)c1csc(Nc2ccccc2Cl)n1	none (no result: MITF TRPM1 HTS, C2C12 statin, esBAF inh)
C[C@@H]1CN([C@@H](C)CO)C(=O)Cc2cc(NC(=O)Cc3ccccc3)ccc2O[C@H]1CN(C)S(=O)(=O)c1cn(C)cn1	none (no result: MITF TRPM1 HTS, Wnt act)
C[C@@H]1CN([C@H](C)CO)C(=O)Cc2cc(NS(=O)(=O)c3cccs3)ccc2O[C@@H]1CN(C)C(=O)Nc1ccc(C(F)(F)F)cc1	none (no result: MITF TRPM1 HTS, Wnt act)
O=C(Nc1ncn[nH]1)c1c(Cl)ccc(Cl)c1Cl	C2C12 statin 153 (no result: Wnt act)
COc1ccc2nc(-c3ccccc3)[nH]c2c1	Wnt act 75 (no result: MITF TRPM1 HTS)
O=C(CSC(=S)N1CCSCC1)c1ccccc1	none (no result: C2C12 statin, esBAF inh)
Cc1ccc(C(=O)NNC(=S)NC(=O)c2ccco2)cc1	none (no result: C2C12 statin, esBAF inh)
CCCNC(=O)c1cc2ccccc2c(=O)o1	none (no result: C2C12 statin, esBAF inh)
Clc1ccc(C(c2nnnn2C2CCCC2)N2CCN(c3nc4ccccc4s3)CC2)cc1 (stereo unspecified)	none (no result: C2C12 statin, esBAF inh)
O=C(Nc1ccccc1)c1ccc(CSc2ncccn2)cc1	none (no result: Wnt act)
CC(C)(C)C(=O)c1cnc(Nc2ccccc2Cl)s1	MITF TRPM1 HTS 144, esBAF inh inconclusive (no result: Wnt act)
CCC1Oc2ccccc2C(=O)N(CC(=O)c2ccc3c(c2)OCCO3)C1=O (stereo unspecified)	esBAF inh 69
COC(=O)c1ccc(OCC(=O)c2ccccc2)cc1	none (no result: C2C12 statin, esBAF inh)
CO[C@@H]1CN(C)C(=O)c2cc(NC(=O)C3CC3)ccc2OC[C@@H](C)NC[C@@H]1C	none (no result: MITF TRPM1 HTS, Wnt act)
Cc1nn(C)c(=O)n1-c1ccc(Oc2ccccc2)cc1	none (no result: Wnt act)
CC(C)C1Oc2ccccc2C(=O)N(CC(=O)c2ccc3c(c2)OCCO3)C1=O (stereo unspecified)	Wnt act 33, esBAF inh 71
COc1ccc(NC(=O)c2cccc(OC(F)F)c2)cc1Cl	esBAF inh 57 (no result: Wnt act)
CCOc1ccc2oc(C(=O)Nc3ccc4c(c3)OCO4)c(C)c2c1	MITF TRPM1 HTS 90 (no result: C2C12 statin, esBAF inh)
COC(=O)c1cccc(NC(=O)c2ccc(OC)c(Cl)c2)c1	none
O=C(Nc1ncn[nH]1)c1ccccc1O	none
O=C(NC(=S)NCCc1ccccc1)c1ccccc1F	none
COc1ccc(NC(=O)Nc2ccc3c(c2)CC(=O)N([C@H](C)CO)C[C@H](C)[C@@H](CN(C)Cc2ccncc2)O3)cc1	none (no result: MITF TRPM1 HTS, Wnt act)
S=C(NCc1ccc(Cl)cc1)Nc1ccccc1Cl	none (no result: C2C12 statin, Wnt act, esBAF inh)
Cc1ccnc(N/C=C/C(=O)c2ccc(Br)cc2)c1	Wnt act 39
